We go through ten molecules from PubChem BioAssay (NCI).

A short description of assay [1]: NCI Yeast Anticancer Drug Screen. Data for the rad50 strain (AID 155).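 Further: 0% = growth of vehicle-only cultures of the same strain.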 As to conditions: S. cerevisiae rad50 strain growth inhibition, active compounds read high. The gist of the method:
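Growth of the mutant yeast was measured after compound exposure and referenced to vehicle-treated cultures.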

The nature of assay [2]: NCI Yeast Anticancer Drug Screen. Data for the mec2-1 strain (AID 157). As to conditions: S. cerevisiae mec2-1 strain, active compounds read high. The gist of the method:
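Mutant yeast (mec2-1) grown with compound; growth inhibition relative to vehicle control reported.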

A short description of assay [3]: NCI Yeast Anticancer Drug Screen. Data for the sgs1 mgt1 strain (AID 161).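 Further: 0% = growth of cultures given vehicle only.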 As to conditions: S. cerevisiae sgs1 mgt1 strain, active compounds read high. The gist of the method:
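Percent growth inhibition was derived by comparing compound-exposed mutant yeast with vehicle-exposed cultures. The strain carries alterations in DNA damage repair.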

Assay [4] is described as follows: NCI Yeast Anticancer Drug Screen. Data for the cln2 rad14 strain (AID 165).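 Further: 0% = growth equal to vehicle treated cultures.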 The following applies: S. cerevisiae cln2 rad14 strain, active compounds read high. The gist of the method: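 Readout is yeast growth inhibition versus vehicle-treated controls, using a strain with cln2 and rad14 alterations exposed to compound.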
The nature of assay [5]: NCI Yeast Anticancer Drug Screen. Data for the bub3 strain (AID 167). The following applies: S. cerevisiae bub3 mutant strain, active compounds read high. A digest of the protocol: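 Whole-cell yeast assay. The mutant strain was incubated with compounds, and growth inhibition was determined by comparison with vehicle-treated cells.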
The nature of assay [6]: NCI Yeast Anticancer Drug Screen. Data for the mlh1 rad18 strain (AID 175). As to conditions: S. cerevisiae mlh1 rad18 strain growth inhibition, active compounds read high. A digest of the protocol: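 Genetically defined yeast (DNA repair-deficient) exposed to compounds; growth inhibition determined relative to vehicle.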
[7] abbreviates: at 5.0 µM (retest, dose inferred, filed as 0.5).
[8] abbreviates: at 50.0 µM (retest, dose inferred, filed as 5.0).

Structures are written as SMILES. Compounds without any hit were thinned out: in the full panel of roughly 79,000, 15% have a hit. Values without a mark were called inactive. The source made the active and inactive calls. No stated cut-off is given here; in the data, active means growth inhibition above about 70%; inactive means the rest.

On to `C=C1CC/C=C(/C(=O)O)CC[C@H]2[C@@H]1CC2(C)C`, for which the growth inhibition in assay [1] (setting [7]) is -5%; in assay [1] (setting [8]), 58%; in assay [1] (at 50.0 µM), 63.6%; in assay [2] (setting [7]), 4%; in assay [2] (setting [8]) it was 71% (active); in assay [2] (at 50.0 µM), 60.1%. The growth inhibition is 3% in assay [3] (setting [7]); 68% in assay [3] (setting [8]); 57.4% in assay [3] (at 50.0 µM); -6% in assay [4] (setting [7]); 50% in assay [4] (setting [8]); 53.6% in assay [4] (at 50.0 µM). The growth inhibition in assay [5] (setting [7]) is 0%; in assay [5] (setting [8]), 78% (active); in assay [5] (at 50.0 µM), 69.5%; in assay [6] (setting [7]), -1%; in assay [6] (setting [8]), 74% (active); in assay [6] (at 50.0 µM), 53.2%.

As for `O/N=C(/CCc1ccccc1Cl)c1ccccc1`, the growth inhibition in assay [1] (setting [7]) was 3%; in assay [1] (setting [8]) it was 34%; in assay [1] (at 50.0 µM), 94% (active); in assay [2] (setting [7]) it was -5%; in assay [2] (setting [8]), 55%; in assay [2] (at 50.0 µM), 93.6% (active). Besides, the growth inhibition in assay [3] (setting [7]) was 3%; in assay [3] (setting [8]) it was 75% (active); in assay [3] (at 50.0 µM) it was 96.3% (active); in assay [4] (setting [7]), -2%; in assay [4] (setting [8]), 41%; in assay [4] (at 50.0 µM), 90.1% (active). Besides, the growth inhibition is 6% in assay [5] (setting [7]); 61% in assay [5] (setting [8]); 87.2% (active) in assay [5] (at 50.0 µM); 1% in assay [6] (setting [7]); 80% (active) in assay [6] (setting [8]); 93.3% (active) in assay [6] (at 50.0 µM).

On to `CCOc1cc2c(cc1Cc1c(OC)cc(OC)cc1OC)OCO2`, for which the growth inhibition in assay [1] (setting [7]) was 5%; in assay [1] (setting [8]), 27%; in assay [1] (at 50.0 µM), 46%; in assay [2] (setting [7]), 3%; in assay [2] (setting [8]) it was 31%; in assay [2] (at 50.0 µM) it was 16.5%. Also, the growth inhibition in assay [3] (setting [7]) was 8%; in assay [3] (setting [8]) it was 57%; in assay [3] (at 50.0 µM) it was 88% (active); in assay [4] (setting [7]), 4%; in assay [4] (setting [8]), 30%; in assay [4] (at 50.0 µM) it was 46.8%. The growth inhibition in assay [5] (setting [7]) is 4%; in assay [5] (setting [8]), 63%; in assay [5] (at 50.0 µM), 77.8% (active); in assay [6] (setting [7]), 7%; in assay [6] (setting [8]) it was 73% (active); in assay [6] (at 50.0 µM), 83.3% (active).

Consider `C1=C(C2=C[P+](c3ccccc3)(c3ccccc3)C=C(c3ccccc3)O2)OC(c2ccccc2)=C[P+]1(c1ccccc1)c1ccccc1`, for which the growth inhibition in assay [1] (setting [7]) was 7%; in assay [1] (setting [8]) it was 15%; in assay [1] (at 50.0 µM) it was -10.1%; in assay [2] (setting [7]), 4%; in assay [2] (setting [8]) it was 8%; in assay [2] (at 50.0 µM) it was -7.05%. Moreover, the growth inhibition in assay [3] (setting [7]) is 5%; in assay [3] (setting [8]), 15%; in assay [3] (at 50.0 µM), -5.35%; in assay [4] (setting [7]), 5%; in assay [4] (setting [8]) it was 2%; in assay [4] (at 50.0 µM), 71% (active). The growth inhibition is 11% in assay [5] (setting [7]); 66% in assay [5] (setting [8]); 6.8% in assay [5] (at 50.0 µM); 9% in assay [6] (setting [7]); 6% in assay [6] (setting [8]); 18.3% in assay [6] (at 50.0 µM).

For `O=C(N/N=C/c1ccccn1)c1ccccc1[O-].O=C(N/N=C/c1ccccn1)c1ccccc1[O-].[Co+2]`, the growth inhibition in assay [1] (setting [7]) is 5%; in assay [1] (setting [8]), 0%; in assay [1] (at 50.0 µM) it was 38.2%; in assay [2] (setting [7]) it was 21%; in assay [2] (setting [8]), 0%; in assay [2] (at 50.0 µM), 48.1%. Further, the growth inhibition in assay [3] (setting [7]) was 13%; in assay [3] (setting [8]) it was 5%; in assay [3] (at 50.0 µM), 42.5%; in assay [4] (setting [7]), 14%; in assay [4] (setting [8]) it was 2%; in assay [4] (at 50.0 µM), 72.8% (active). In addition, the growth inhibition in assay [5] (setting [7]) was 17%; in assay [5] (setting [8]) it was 2%; in assay [5] (at 50.0 µM) it was 99.2% (active); in assay [6] (setting [7]), 18%; in assay [6] (setting [8]), -2%; in assay [6] (at 50.0 µM), 66.8%.

With `O=C(C(=O)n1ncc(Cl)c(Cl)c1=O)n1ncc(Cl)c(Cl)c1=O`, the growth inhibition in assay [1] (setting [7]) was 5%; in assay [1] (setting [8]), 7%; in assay [1] (at 50.0 µM), 18.6%; in assay [2] (setting [7]) it was -5%; in assay [2] (setting [8]), 10%; in assay [2] (at 50.0 µM), 70.9% (active). The growth inhibition in assay [3] (setting [7]) is 5%; in assay [3] (setting [8]), 8%; in assay [3] (at 50.0 µM), 44.9%; in assay [4] (setting [7]), -6%; in assay [4] (setting [8]), -15%; in assay [4] (at 50.0 µM) it was 13.8%. Also, the growth inhibition was -2% in assay [5] (setting [7]); -1% in assay [5] (setting [8]); 36.9% in assay [5] (at 50.0 µM); 0% in assay [6] (setting [7]); 3% in assay [6] (setting [8]); 65.9% in assay [6] (at 50.0 µM).

Regarding `O=S(O)CCCCCSSc1ccc(Cl)cc1`, the growth inhibition in assay [1] (setting [7]) was 3%; in assay [1] (setting [8]), 81% (active); in assay [1] (at 50.0 µM), 98% (active); in assay [2] (setting [7]), 9%; in assay [2] (setting [8]), 100% (active); in assay [2] (at 50.0 µM) it was 95.8% (active). The growth inhibition in assay [3] (setting [7]) is 5%; in assay [3] (setting [8]) it was 97% (active); in assay [3] (at 50.0 µM), 98.8% (active); in assay [4] (setting [7]), -2%; in assay [4] (setting [8]), 97% (active); in assay [4] (at 50.0 µM) it was 98.2% (active). Moreover, the growth inhibition in assay [5] (setting [7]) is 25%; in assay [5] (setting [8]), 99% (active); in assay [5] (at 50.0 µM), 99% (active); in assay [6] (setting [7]) it was 8%; in assay [6] (setting [8]), 97% (active); in assay [6] (at 50.0 µM) it was 98.2% (active).

As to `CCOC(=O)C(NC(C)=O)[CH](c1ccccc1)[Sn]([Cl])([c]1ccccc1)[c]1ccccc1` (stereo not given), the growth inhibition was -7% in assay [1] (setting [7]); -13% in assay [1] (setting [8]); 59.4% in assay [1] (at 50.0 µM); -1% in assay [2] (setting [7]); -12% in assay [2] (setting [8]); 65.7% in assay [2] (at 50.0 µM). Also, the growth inhibition is -8% in assay [3] (setting [7]); -5% in assay [3] (setting [8]); 64.7% in assay [3] (at 50.0 µM); -22% in assay [4] (setting [7]); -2% in assay [4] (setting [8]); 49.1% in assay [4] (at 50.0 µM). The growth inhibition in assay [5] (setting [7]) was -14%; in assay [5] (setting [8]), 12%; in assay [5] (at 50.0 µM) it was 37.4%; in assay [6] (setting [7]) it was 1%; in assay [6] (setting [8]), 1%; in assay [6] (at 50.0 µM), 60.5%.

As to `COC(=O)c1ccc(CCC2=CC(=O)C=CC2=O)cc1`, the growth inhibition in assay [1] (setting [7]) is 39%; in assay [1] (setting [8]) it was 99% (active); in assay [1] (at 50.0 µM), 84.3% (active); in assay [2] (setting [7]) it was 39%; in assay [2] (setting [8]), 100% (active); in assay [2] (at 50.0 µM) it was 92.8% (active). Further, the growth inhibition in assay [3] (setting [7]) is 35%; in assay [3] (setting [8]), 100% (active); in assay [3] (at 50.0 µM) it was 91.2% (active); in assay [4] (setting [7]), 29%; in assay [4] (setting [8]), 75% (active); in assay [4] (at 50.0 µM), 89.3% (active). The growth inhibition in assay [5] (setting [7]) was 43%; in assay [5] (setting [8]), 100% (active); in assay [5] (at 50.0 µM) it was 91.3% (active); in assay [6] (setting [7]), 49%; in assay [6] (setting [8]), 99% (active); in assay [6] (at 50.0 µM) it was 65.8%.

As for `O=C(O)CCCc1ccc2c(c1)CC1(C2)Cc2ccc(CCCC(=O)O)cc2C1`, the growth inhibition in assay [1] (setting [7]) was 28%; in assay [1] (setting [8]) it was 44%; in assay [1] (at 50.0 µM), -38%; in assay [2] (setting [7]) it was 21%; in assay [2] (setting [8]) it was 33%; in assay [2] (at 50.0 µM) it was 2.15%. The growth inhibition in assay [3] (setting [7]) was 27%; in assay [3] (setting [8]), 38%; in assay [3] (at 50.0 µM) it was -28.3%; in assay [4] (setting [7]), 22%; in assay [4] (setting [8]), 27%; in assay [4] (at 50.0 µM), 8.65%. In addition, the growth inhibition in assay [5] (setting [7]) is 20%; in assay [5] (setting [8]) it was 29%; in assay [5] (at 50.0 µM) it was 9.45%; in assay [6] (setting [7]), 28%; in assay [6] (setting [8]), 45%; in assay [6] (at 50.0 µM), -5.8%.
